An excerpt weighted towards active compounds, which were near 1.3% of everything screened.
EPAC2 antagonist – EPAC2 (human) antagonism. 0.18% of 360,000 active. AID 720708. Potency, µM (doses to about 114 µM), for the others: at the top dose activity, negative = inhibition, usual class: inhibitors. EPAC2 GEF exchange of Rap1B-BODIPY-GDP, fluorescence. Q8WZA2; also: % is scaled to controls: 0 for no effect and ±100 for the full control effect; nearly all actives have a fitted effect of over 45% in size
12-LOX inh – blocks human arachidonate 12S-lipoxygenase | P18054 | purified 12hLO, xylenol orange hydroperoxide absorbance | Potency, µM (titrated, usually from 108 µM), for inactives: top-dose activity change, negative = inhibition, usual class: inhibitors | 1.1% of 580,000 active | AID 1671190; also: % is scaled to controls: 0 for no effect and ±100 for the full control effect
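Purified human 12hLO at 150 nM in 25 mM Hepes, 0.01% Triton X-100, pH 7.0, preincubated 15 min at room temperature with compound. Reaction started with 40 uM arachidonic acid, 30 min at room temperature. Hydroperoxide measured by Fe-xylenol orange, 573/405 nm absorbance ratio.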
EPAC1 agonist – activates human EPAC1 exchange factor; O95398; EPAC1 agonist qHTS, biochemical assay; response scale: 100% = response to 6.5 mM cAMP; Potency, µM (highest dose often 154 µM), for inactives: at the top dose activation, hits mostly activators; 0.073% of 360,000 active; also: nearly all actives have a fitted effect of over 60% in size
Target sequence (O95398 whole entry, looked up): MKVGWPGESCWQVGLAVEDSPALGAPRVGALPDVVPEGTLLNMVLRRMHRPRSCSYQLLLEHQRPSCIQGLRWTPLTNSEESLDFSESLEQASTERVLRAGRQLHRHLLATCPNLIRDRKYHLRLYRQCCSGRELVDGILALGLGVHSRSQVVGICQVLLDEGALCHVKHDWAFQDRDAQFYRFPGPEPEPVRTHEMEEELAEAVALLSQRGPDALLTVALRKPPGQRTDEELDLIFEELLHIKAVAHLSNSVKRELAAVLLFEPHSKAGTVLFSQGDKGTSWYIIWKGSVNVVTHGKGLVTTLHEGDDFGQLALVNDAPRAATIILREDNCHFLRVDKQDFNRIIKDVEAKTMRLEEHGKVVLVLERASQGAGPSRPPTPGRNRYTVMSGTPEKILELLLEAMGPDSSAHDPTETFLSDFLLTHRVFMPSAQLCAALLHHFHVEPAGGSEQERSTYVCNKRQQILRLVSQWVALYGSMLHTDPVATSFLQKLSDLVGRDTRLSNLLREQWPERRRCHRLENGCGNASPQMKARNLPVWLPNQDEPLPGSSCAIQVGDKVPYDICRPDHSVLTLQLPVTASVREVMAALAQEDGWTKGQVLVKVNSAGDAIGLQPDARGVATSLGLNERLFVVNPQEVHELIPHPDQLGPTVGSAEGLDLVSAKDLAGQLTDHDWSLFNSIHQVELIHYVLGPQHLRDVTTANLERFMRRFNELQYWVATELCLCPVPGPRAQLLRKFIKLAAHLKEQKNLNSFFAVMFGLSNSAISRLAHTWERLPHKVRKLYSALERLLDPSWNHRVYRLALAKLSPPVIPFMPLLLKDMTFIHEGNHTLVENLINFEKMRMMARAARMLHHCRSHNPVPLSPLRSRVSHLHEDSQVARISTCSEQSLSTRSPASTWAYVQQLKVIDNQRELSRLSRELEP
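Read-out is the fluorescence drop as BODIPY-GDP leaves Rap1B (480 nm excitation, 540 nm emission), recorded every 5 minutes over 30 minutes. Reactions held 100 nM EPAC1, 250 nM Rap1B–BODIPY-GDP and 50 uM GDP, with 6.5 mM cAMP setting full activation.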
EPAC2 agonist – agonists of human EPAC2 (RAPGEF4); Q8WZA2; EPAC2 activation, biochemical qHTS; response scale: 100% = 6.5 mM cAMP response; Potency, µM (doses to about 154 µM), inactives show at the highest dose activation, hits mostly activators; 0.079% of 360,000 active; also: nearly all actives have a fitted effect of over 50% in size
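Compounds were added across a concentration range to EPAC2 (100 nM), RAP1B-BODIPY-GDP (250 nM) and GDP (50 uM). After 5 min at room temperature, fluorescence was recorded at 5-min intervals for 30 min.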
EPAC1 antagonist – EPAC1 (human) antagonism; EPAC1 GEF assay, Rap1b-BODIPY-GDP exchange fluorescence; 0.14% of 360,000 active; Potency, µM (highest dose often 115 µM), for inactives: at the highest dose activity change, negative = inhibition, usual class: inhibitors;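 also: plate controls were vehicle for no effect and positive control for full effect; nearly all actives have a fitted effect of over 50% in size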
USP1 inh – inhibitors of human USP1/UAF1 deubiquitinase | O94782 | recombinant USP1/UAF1, Ub-Rhodamine cleavage fluorescence | Potency, µM (series often up to 57.1 µM), for the others: at the top dose activity change, negative = inhibition, actives largely listed as inhibitors | 0.23% of 390,000 active | AID 743255; also: % is scaled to controls: 0 for no effect and ±100 for the full control effect; nearly all actives have a fitted effect of over 60% in size
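1 nM enzyme complex + cpd, 15 min RT; start with Ub-Rho 150nM final; kinetic fluorescence ex 480/em 540, 6 reads q60 s. Buffer 50mM HEPES pH 7.8, 0.5mM EDTA, 0.1 mg/ml BSA, 1mM TCEP, 0.01% Tween-20.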
Active calls of the source: *; ? = inconclusive; nt = no result given; ! = not active in a repeat; [ ] = dose if it differs, or a comment. Calls follow the shape of the dose curve; as a rule, active = well fitted curve in the direction sought with a large enough effect; inconclusive = small, poorly fitted or top-dose-only effect, or another doubt; inactive = no such curve, though single readings can be large; an effect the other way counts as inactive or inconclusive. Potency is read from the fitted curve at half-maximal effect.

SMILES	EPAC2 antagonist	12-LOX inh	EPAC1 agonist	EPAC2 agonist	EPAC1 antagonist	USP1 inh
Cc1cc(C)c2c(CN3CCC(C)CC3)cc(=O)oc2c1	?	45µM*	8%	13%	3%	-15%
COc1cccc(Nc2nc(-c3ccccc3)no2)c1	nt	40µM*	nt	nt	nt	nt
O=C(O)c1ccc(-c2nc3ccccc3s2)o1	-5%	-12%	-17%	-5%	-20%	-13%
CCOC(=O)C(=NC1CCS(=O)(=O)C1)NNc1cc(Cl)ccc1Cl (centres undefined)	-22%	?	3%	4%	-20%	-8%
Cc1ccc(CNC(C)C2CC3CCC2C3)s1 (centres undefined)	nt	2%	nt	nt	nt	nt
COc1ccc(C(=O)/C(=C/O)N=Nc2ccc(F)cc2)cc1	-3%	11µM*	1%	16%	0%	-20%
COc1cccc(NC(=O)c2cc(-c3ccc(C)o3)nc3ccccc23)c1	4%	303%	-3%	0%	-25%	-11%
CC1(C(=O)NS(=O)(=O)c2ccc(Cl)cc2)CCN1C(=O)C1(c2ccc(Cl)cc2)CCC1 (centres undefined)	?	-12%	-10%	8%	-30%	nt
CCCSc1nc(N2CCOCC2)c2c(c1C#N)CCCC2	-5%	3%	0%	3%	0%	-26%
COC(=O)c1cc(-c2ccccc2)nc2ccccc12	nt	10%	nt	nt	nt	nt
O=C(NS(=O)(=O)Nc1ccccc1)C1=C(N2CCCC2)COC1=O	34%	16µM*	6%	1%	-2%	-14%
COc1cc2c(c(OC)c1OC)C(c1ccccc1C)CC(=O)O2 (centres undefined)	?	?	3%	12%	-12%	-28%
Cn1c(COc2ccc(C(C)(C)C)cc2)n[nH]c1=S	nt	35µM*	nt	nt	nt	nt
CN(C)CCCN(C(=O)c1ccc2c(c1)OCCO2)c1nc2ccc(Cl)cc2s1	nt	45µM*	nt	nt	nt	nt
C[N+]1(CC(=O)OC2CCCCCCCCCCC2)CCCC1	2%	45µM*	-7%	3%	-21%	-24%
CCCCCCc1cc2cc(S(=O)(=O)c3ccc(Cl)cc3)c(=O)oc2cc1O	-14%	?	0%	-1%	4%	?
O=S(=O)(c1ccc(-c2csc(Nc3cccc4ccccc34)n2)cc1)N1CCCCC1	nt	16µM*	nt	nt	nt	nt
O=C(O)c1cc(O)c2c(c1)[C@@H]([C@H]1c3cc(C(=O)O)cc(O)c3C(=O)c3c(O[C@@H]4O[C@H](CO)[C@@H](O)[C@H](O)[C@H]4O)cccc31)c1cccc(O[C@@H]3O[C@H](CO)[C@@H](O)[C@H](O)[C@H]3O)c1C2=O	?	nt	-7%	-4%	35µM*	?
Cc1cc2oc(=O)cc(CN3CCCCC3C)c2cc1Cl (centres undefined)	?	18µM*	5%	18%	12%	-16%
Cc1ccc(NC(=S)NNc2ccc(C(=O)O)cc2[N+](=O)[O-])cc1C	0%	1.4µM*	7%	12%	7%	-4%
O=C(NC(=S)NC12CC3CC(CC(C3)C1)C2)c1ccc(F)cc1	-12%	22µM*	15%	23%	-17%	-10%
Nc1c(C(=O)NCC2CCCO2)sc2nc3c(c(-c4ccco4)c12)CC/C3=C\c1ccco1 (centres undefined)	-2%	?	-5%	-11%	20µM*	28µM*
c1ccc(Cc2nn3c(C4COc5ccccc5O4)nnc3s2)cc1 (centres undefined)	7%	-5%	2%	12%	9%	-8%
COc1ccc(NC(=O)CSc2nc3[nH]ncc3c(=O)n2-c2ccccc2)cc1	nt	25%	nt	nt	nt	nt
O=C1NC(=Nc2ccccc2)S/C1=C\c1ccccc1	0%	-14%	11%	0%	13%	-16%
SMILES	EPAC2 antagonist	12-LOX inh	EPAC1 agonist	EPAC2 agonist	EPAC1 antagonist	USP1 inh
COc1ccc2c(c1)CC/C(=C\c1ccc(Br)o1)C2=O	nt	22µM*	nt	nt	nt	nt
CCCCCCC(=O)N(O)C1CC(=O)N(c2ccc(Cl)cc2)C1=O (centres undefined)	4%	1.3µM*	0%	4%	-15%	-10%
CN(C)c1ccc(/C=C(/C(=O)c2ccc(Cl)cc2Cl)n2cncn2)cc1	-24%	-10%	100µM*	45µM*	-13%	?
S=C(Nc1cccc2ccccc12)NC1CCCCC1	-16%	45µM*	11%	18%	?	-21%
CC(C)c1ccc(CN2C(=O)C(n3ccc4ccccc43)c3cc(Cl)ccc32)cc1 (centres undefined)	nt	10µM*	nt	nt	nt	nt
Cc1ccc(NC(=S)/C(C#N)=C2/Nc3ccccc3S2)cc1	20µM*	13µM*	2%	-5%	?	-19%
Cc1ccccc1C(=O)N/N=C/c1ccc([N+](=O)[O-])s1	16%	-29%	1%	-2%	9%	-29%
COC1=C(N)C(=O)c2nc(C)ccc2C1=O	-26%	?	-2%	13%	1%	7.1µM*
CCCCc1c(-c2ccccc2OC)ncn1Cc1ccccc1F	nt	-14%	nt	nt	nt	nt
COc1ccc(-c2coc3cc(OC(=O)c4ccco4)ccc3c2=O)cc1	nt	-23%	nt	nt	nt	nt
CCOC(=O)c1c(NC(=O)C2=C(C)NC(=S)NC2c2ccc(F)cc2F)sc(C)c1C (centres undefined)	-3%	40µM*	4%	1%	-11%	-28%
O=C(CSc1nc2ccccc2o1)N/N=C/c1ccccc1	19%	-3%	0%	-2%	-23%	-11%
CC1CCCCC1NC(=O)c1ccc2c(c1)CCC2 (centres undefined)	nt	-37%	nt	nt	nt	nt
Cc1coc2c1C(=O)C(=O)c1c-2ccc2c(C)cccc12	4%	?	-2%	-1%	79µM*	28µM*
CC(C)c1ccc(/C=N/c2sc3c(c2C#N)CCCC3)cc1	nt	-16%	nt	nt	nt	nt
O=C(NS(=O)(=O)c1ccccc1[N+](=O)[O-])c1ccccc1	-15%	11µM*	2%	1%	0%	-11%
COc1ccc(Oc2coc3c(CN(C)C)c(O)ccc3c2=O)cc1	4%	2%	4%	4%	-9%	-15%
Cc1noc(C)c1-c1nc(N2CCNCC2)c2ccccc2n1	nt	-14%	nt	nt	nt	nt
COc1ccccc1-c1nn2c(CN3CCCCC3)nnc2s1	nt	-30%	nt	nt	nt	nt
COc1ccccc1N1CCN([C@@H]2[C@H](O)[C@H](CO)O[C@@H]2CNC(=O)c2cccc(F)c2)CC1	nt	-16%	nt	nt	nt	nt
Oc1cccc(-c2sc3ccccc3c2-c2ccc(OCCN3CCCCC3)cc2)c1	9%	?	5%	8%	0%	nt
CC1CCCN(CCCn2c(=O)c3c(ncn3C)n(C)c2=O)C1 (centres undefined)	nt	9%	nt	nt	nt	nt

Compound activity: PubChem, National Center for Advancing Translational Sciences (NCATS)
